Test results taken from PubChem BioAssay AID463173 (ICCB-Longwood Screening Facility, Harvard Medical School, 2010).
The campaign covered roughly 52,000 compounds. About 4,300 (8.3%) were called active. No stated cut-off is given here; in the data, active means survival mostly below about 52% (no sharp cut-off); inactive means mostly above about 56%. The full list was thinned out, with actives kept by preference.

Test system: DeltatarO mutant
Experiment: S. aureus survival, RN4220 and DeltatarO strains – OD600, teichoic acid synthesis inhibitors, primary screen (AID 463173)
Conditions: S. aureus RN4220 wild type/DeltatarO growth, OD600, 18 h, hits give low values, screened at 18.75 µg/mL (by protocol)

SMILES | survival
COc1ccccc1Nc1ncnc2scc(-c3ccc(F)cc3)c12 | 115% (inactive)
COc1ccc2oc(-c3ccc(C)c(NC(=O)c4sc5ccccc5c4Cl)c3)nc2c1 | 48% (active)
CCCCNc1nc(Oc2ccc(OCCC)nn2)nc(N(C)C)n1 | 84% (inactive)
CC(C)(C)OC(=O)N1CCC(c2c(C(=O)Nc3ccc4c(c3)OCCO4)cnn2-c2ccccc2)CC1 | 96% (inactive)
CCCNC(=O)C1CCC(Cn2c(=O)c3sccc3n(CC(=O)N3CCC(C)CC3)c2=O)CC1 (configuration not stated) | 73% (inactive)
Cc1nnc(SCc2ccc(Cl)cc2)c2cc3occc3n12 | 28% (active)
CC(C)NC(=O)C1CCN(S(C)(=O)=O)CC1 | 93% (inactive)
CCOC(=O)c1ccc(Nc2nc3nonc3nc2NCc2ccco2)cc1 | 5% (active)
CN(C)c1ccc(-c2nc3ccccn3c2Nc2ccc3c(c2)OCCO3)cc1 | 81% (inactive)
COc1cccc(C2CC(=O)N(c3ccc(F)cc3)C3=C2C(=O)OC3)c1OC (configuration not stated) | 75% (inactive)
N#Cc1c(C(F)(F)F)cc(-c2cccs2)nc1SCc1ccc(F)cc1 | 125% (inactive)
Cc1cc(N2CCN(c3cccc(C)c3C)CC2)n2cnnc2n1 | 99% (inactive)
COc1ccc(-c2nn(C)c3sc(C(=O)N4CCN(c5cccc(Cl)c5)CC4)cc23)cc1OC | 54% (active)
COC(=O)c1cc2oc(C)cc2n1Cc1ccccc1Cl | -8% (active)
O=C(Nc1c(C(=O)Nc2ccc(F)cc2)oc2ccccc12)c1cc2ccccc2o1 | 47% (active)
Cc1ccc(C)c(OCCn2c(-c3ccc(Cl)cc3)nc3ccccc3c2=O)c1C | 73% (inactive)
CCOC(=O)c1cc(-c2ccc(C)cc2)n(CCC(=O)NCc2ccccc2)c1C | 108% (inactive)
COc1ccc(OC(C)C(=O)NCc2nc(-c3cccc(C)c3)no2)cc1 (configuration not stated) | 61% (inactive)
Cc1cn2c(=O)cc(COC(=O)c3ccc(NC(=O)C(C)Oc4ccccc4)cc3)nc2s1 (configuration not stated) | 8% (active)
CCOC(=O)COc1ccc([N+](=O)[O-])cc1-c1ccnc2cc(-c3ccc(C)cc3)nn12 | 76% (inactive)
COc1ccc(-n2ccnc(NCc3ccccc3OC)c2=O)cc1 | 89% (inactive)
COc1ccc(-c2cc(C(=O)Nc3c(C)nn(Cc4ccccc4C)c3C)no2)cc1 | 51% (inactive)
CCCCOc1ccc(C2C(=O)N(C3CCCCC3)CC(=O)N2CCCC)cc1 (configuration not stated) | 89% (inactive)
COc1ccccc1CNC(=O)CSc1nc2nc(C)c(Cc3ccccc3Cl)c(C)n2n1 | 46% (active)

SMILES | survival
Fc1ccc(Nc2ncnc3c2nc2n3CCCCC2)c(F)c1 | 55% (inactive)
CCN(c1cc(C)cc(C)c1)S(=O)(=O)c1nnc(NC(=O)c2ccccc2C)s1 | 49% (inactive)
Cc1ccc(Cn2nnc3c(=O)[nH]c(C4CCN(S(=O)(=O)/C=C/c5ccccc5)CC4)nc32)cc1 | 89% (inactive)
COc1ccccc1NC(=O)CSc1ccc(-c2sc(C)nc2C)nn1 | 92% (inactive)
CN1CCc2nc3sc(C(=O)Nc4cccc(C#N)c4)c(N)c3cc2C1 | 54% (active)
N=c1n(CC(N)=O)c2ccccc2n1Cc1ccccc1Cl | 99% (inactive)
COc1ccc2oc(-c3ccc(C)c(NC(=O)COc4cc(C)cc(C)c4)c3)nc2c1 | 43% (active)
O=C1c2[nH]nc(-c3ccccc3O)c2C(c2cccc(Br)c2)N1Cc1ccncc1 (configuration not stated) | 85% (inactive)
COc1ccc(NC(=O)Cn2c(=O)n(-c3ccccc3)c(=O)c3c4c(sc32)CCCC4)cc1 | 98% (inactive)
COC(=O)c1ccccc1NC(=O)Cn1c(=O)cc(-c2ccccc2)c2c(C)nn(C)c21 | 89% (inactive)
CCCCCSc1nnc2c(n1)OC(c1ccc(C)s1)N(C(C)=O)c1ccccc1-2 (configuration not stated) | 45% (active)
Cc1nc2cc(C(=O)O)ccc2n1-c1ccc(C(C)C)cc1 | 68% (inactive)
Cc1cc(C)n2nc(-c3ccccc3)cc2n1 | 97% (inactive)
CCCc1c(O)nc(SCC(=O)N2CCCCC2)[nH]c1=O | 69% (inactive)
COc1cc(OC)c(NC(=O)C2=C(C)C(=O)OC23CCN(C(C)=O)CC3)cc1Cl | 75% (inactive)
CCOC(=O)c1ccc(N2C(=O)c3n[nH]c(-c4cccs4)c3C2c2ccc(OC)cc2OC)cc1 (configuration not stated) | 76% (inactive)
COc1ccc(N2CCN(c3ncnc4c3cnn4C)CC2)cc1 | 75% (inactive)
CCOC(=O)c1ccccc1NC(=O)c1nn(C)c2c1COc1ccccc1-2 | 59% (inactive)
Cc1ccc(C)c(NC(=O)Cn2c(=O)n(Cc3ccccc3)c(=O)c3oc4ccccc4c32)c1 | 62% (inactive)
COc1cc(NS(=O)(=O)c2ccc3c(c2)CC(=O)N3)cc(OC)c1OC | 74% (inactive)
O=C(CSc1nc(-c2ccc(Cl)cc2)nc2c1Cc1ccccc1O2)N1CCCCC1 | 96% (inactive)
Cc1ccc(S(=O)(=O)NCCc2nnc3ccc(SCC(=O)Nc4ccc(F)cc4F)nn23)cc1 | 88% (inactive)
CCCc1cc(=O)[nH]c(Nc2ccc(C(=O)O)cc2)n1 | 62% (inactive)
